The whole screen tested about 5,500 compounds, of which about 2,000 (36%) were called active. Roughly 18% stayed inconclusive and do not appear here. Rule as the data show it: active = normalized growth mostly below about 0.91 (no sharp cut-off); inconclusive = no clear call, values can overlap the other calls; inactive = mostly above about 0.92. This is one part of the list.
Test: chemical genetic growth profiling, strain panel (AID 1159580);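 also: tested at 20 µM; growth read once vehicle control cultures reached saturation at 30 °C; 1 = growth at the plate median or of vehicle wells; lower values mean less growth of the strain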
Details: S. cerevisiae deletion strains, growth OD

Measured: normalized growth

C[C@@H]1C(=O)NC2=Nc3cccc(Cl)c3CN21
inactive: locus YAL013W, strain DEP1, stronger effect = lower value 0.983 | locus YAL040C, strain CLN3, stronger effect = lower value 1 | locus YCL061C, strain MRC1 (second series), stronger effect = lower value 1 | locus YDR150W, strain NUM1, stronger effect = lower value 1.01 | locus YDR363W, strain ESC2, stronger effect = lower value 1 | locus YER002W, strain NOP16, stronger effect = lower value 1 | locus YGR078C, strain PAC10, stronger effect = lower value 1 | locus YGR229C, strain SMI1, stronger effect = lower value 1 | locus YMR307W, strain GAS1, stronger effect = lower value 1 | locus YNL128W, strain TEP1, stronger effect = lower value 1.01 | locus YNL153C, strain GIM3, stronger effect = lower value 0.982 | locus YNL175C, strain NOP13, stronger effect = lower value 0.992 | locus YNL197C, strain WHI3, stronger effect = lower value 1 | locus YNL224C, strain SQS1, stronger effect = lower value 1 | locus YNL322C, strain KRE1, stronger effect = lower value 0.997 | locus YOR083W, strain WHI5 (second series), stronger effect = lower value 1.01 | locus YPL055C, strain LGE1, stronger effect = lower value 1.02 | locus YPL241C, strain CIN2, stronger effect = lower value 1

O=C1CN2Cc3c(ccc(Cl)c3Cl)N=C2N1
active: locus YEL037C, strain rad23, stronger effect = lower value 1.09 [resistant] | locus YER111C, strain swi4, stronger effect = lower value 1.1 [resistant] | locus YLR342W, strain FKS1, stronger effect = lower value 1.11 [resistant]
inactive: locus YAL021C, strain ccr4, stronger effect = lower value 0.988 | locus YAL026C, strain drs2, stronger effect = lower value 0.976 | locus YAL030W, strain snc1, stronger effect = lower value 0.987 | locus YBL061C, strain skt5, stronger effect = lower value 1 | locus YBR009C, strain hhf1, stronger effect = lower value 0.966 | locus YBR023C, strain chs3, stronger effect = lower value 0.983 | locus YBR171W, strain sec66, stronger effect = lower value 0.967 | locus YBR231C, strain swc5, stronger effect = lower value 0.982 | locus YBR279W, strain paf1, stronger effect = lower value 0.978 | locus YCL011C, strain gbp2, stronger effect = lower value 0.975 | locus YCL016C, strain dcc1, stronger effect = lower value 0.978 | locus YCL061C, strain MRC1, stronger effect = lower value 0.984 | locus YCL069W, strain vba3, stronger effect = lower value 0.986 | locus YCR088W, strain abp1, stronger effect = lower value 1.03 | locus YDL005C, strain med2, stronger effect = lower value 0.96 | locus YDL040C, strain nat1, stronger effect = lower value 0.986 | locus YDR001C, strain nth1, stronger effect = lower value 1.05 | locus YDR069C, strain doa4, stronger effect = lower value 0.972 | locus YDR137W, strain rgp1, stronger effect = lower value 0.962 | locus YDR159W, strain sac3, stronger effect = lower value 0.965 | locus YDR195W, strain ref2 0.961 | locus YDR297W, strain sur2, stronger effect = lower value 0.97 | locus YDR334W, strain swr1, stronger effect = lower value 0.99 | locus YDR335W, strain msn5, stronger effect = lower value 1.01 | locus YDR392W, strain spt3, stronger effect = lower value 0.952 | locus YEL003W, strain gim4, stronger effect = lower value 0.98 | locus YEL061C, strain CIN8 (second series), stronger effect = lower value 1.04 | locus YER015W, strain faa2, stronger effect = lower value 1.03 | locus YER016W, strain bim1, stronger effect = lower value 0.979 | locus YER155C, strain BEM2 (second series), stronger effect = lower value 1.02 | locus YFR010W, strain ubp6, stronger effect = lower value 1.02 | locus YGL167C, strain pmr1, stronger effect = lower value 0.968 | locus YGL173C, strain kem1, stronger effect = lower value 0.972 | locus YGL227W, strain vid30, stronger effect = lower value 0.969 | locus YGL240W, strain doc1, stronger effect = lower value 0.97 | locus YGL253W, strain hxk2, stronger effect = lower value 0.987 | locus YHR013C, strain ard1, stronger effect = lower value 0.956 | locus YHR027C, strain rpn1, stronger effect = lower value 0.996 | locus YHR030C, strain SLT2, stronger effect = lower value 0.984 | locus YHR079C, strain IRE1, stronger effect = lower value 0.996 | locus YHR142W, strain chs7, stronger effect = lower value 1.04 | locus YJL092W, strain hpr5, stronger effect = lower value 0.983 | locus YJL095W, strain BCK1 (second series), stronger effect = lower value 0.982 | locus YJL095W, strain BCK1, stronger effect = lower value 0.973 | locus YJL115W, strain asf1, stronger effect = lower value 1.08 | locus YJL129C, strain trk1, stronger effect = lower value 0.978 | locus YJL154C, strain vps35, stronger effect = lower value 0.976 | locus YJL164C, strain tpk1, stronger effect = lower value 0.999 | locus YJL166W, strain qcr8, stronger effect = lower value 0.993 | locus YJL187C, strain SWE1, stronger effect = lower value 0.977 | locus YJR066W, strain TOR1, stronger effect = lower value 0.929 | locus YKL160W, strain elf1, stronger effect = lower value 0.996 | locus YKR026C, strain gcn3, stronger effect = lower value 0.97 | locus YKR091W, strain srl3, stronger effect = lower value 0.987 | locus YLL001W, strain dnm1, stronger effect = lower value 0.956 | locus YLL026W, stronger effect = lower value 0.975 | locus YLL041C, strain sdh2, stronger effect = lower value 0.975 | locus YLR027C, strain aat2, stronger effect = lower value 0.991 | locus YLR113W, strain HOG1, stronger effect = lower value 1.01 | locus YLR221C, strain rsa3, stronger effect = lower value 1 | locus YLR258W, strain gsy2, stronger effect = lower value 0.979 | locus YLR262C, strain YPT6 (second series), stronger effect = lower value 0.985 | locus YLR320W, strain mms22, stronger effect = lower value 1.01 | locus YLR357W, strain rsc2, stronger effect = lower value 0.925 | locus YLR370C, strain arc18, stronger effect = lower value 0.97 | locus YLR384C, strain iki3, stronger effect = lower value 1.02 | locus YML120C, strain ndi1, stronger effect = lower value 0.996 | locus YMR058W, strain fet3, stronger effect = lower value 0.978 | locus YMR125W, strain sto1, stronger effect = lower value 0.92 | locus YMR129W, stronger effect = lower value 0.964 | locus YMR205C, strain PFK2, stronger effect = lower value 0.949 | locus YMR231W, strain pep5, stronger effect = lower value 0.968 | locus YNL071W, strain lat1, stronger effect = lower value 0.985 | locus YNL183C, strain NPR1, stronger effect = lower value 0.941 | locus YNL209W, strain ssb2, stronger effect = lower value 0.987 | locus YNL248C, strain rpa49, stronger effect = lower value 0.997 | locus YNL322C, strain KRE1 (second series), stronger effect = lower value 0.985 | locus YNR049C, strain mso1, stronger effect = lower value 1.02 | locus YOR001W, strain rrp6, stronger effect = lower value 0.996 | locus YOR070C, strain gyp1, stronger effect = lower value 1.03 | locus YOR080W, strain dia2, stronger effect = lower value 0.963 | locus YOR083W, strain WHI5, stronger effect = lower value 0.999 | locus YOR106W, strain vam3, stronger effect = lower value 0.991 | locus YOR231W, strain MKK1, stronger effect = lower value 0.989 | locus YOR265W, strain rbl2, stronger effect = lower value 0.988 | locus YOR270C, strain vph1, stronger effect = lower value 0.957 | locus YOR290C, strain snf2, stronger effect = lower value 0.957 | locus YPL051W, strain arl3, stronger effect = lower value 1 | locus YPL078C, strain atp4, stronger effect = lower value 0.995 | locus YPL106C, strain sse1, stronger effect = lower value 0.958 | locus YPL240C, strain hsp82, stronger effect = lower value 0.97 | locus YPL256C, strain CLN2, stronger effect = lower value 1.01
